# Whole data set: some 110,000 compounds, median “z-score” near -0.1, cut for the highest 2% near 2. What follows is part of a selection rich in the highest values, with near analogues and random picks from the rest. The source made the active and inactive calls.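 Rule for the calls: active = z-score in the third read window above 3 or below -3; inactive = the rest.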
# Target: Metabotropic glutamate receptor 8 (Rattus norvegicus) (UniProt P70579)
# Assay: rat mGluR8 modulators via GIRK flux, primary screen, cell-based, thallium flux, HTS (AID 488969)
# Settings: HEK293 rat mGluR8, GIRK (G protein-gated inwardly rectifying potassium channel) thallium flux, FluoZin2; at 10 µM; stronger effect = higher value; submaximal glutamate (EC20) added with thallium
# Metabotropic glutamate receptor 8 (Rattus norvegicus), sequence (P70579 whole entry, looked up): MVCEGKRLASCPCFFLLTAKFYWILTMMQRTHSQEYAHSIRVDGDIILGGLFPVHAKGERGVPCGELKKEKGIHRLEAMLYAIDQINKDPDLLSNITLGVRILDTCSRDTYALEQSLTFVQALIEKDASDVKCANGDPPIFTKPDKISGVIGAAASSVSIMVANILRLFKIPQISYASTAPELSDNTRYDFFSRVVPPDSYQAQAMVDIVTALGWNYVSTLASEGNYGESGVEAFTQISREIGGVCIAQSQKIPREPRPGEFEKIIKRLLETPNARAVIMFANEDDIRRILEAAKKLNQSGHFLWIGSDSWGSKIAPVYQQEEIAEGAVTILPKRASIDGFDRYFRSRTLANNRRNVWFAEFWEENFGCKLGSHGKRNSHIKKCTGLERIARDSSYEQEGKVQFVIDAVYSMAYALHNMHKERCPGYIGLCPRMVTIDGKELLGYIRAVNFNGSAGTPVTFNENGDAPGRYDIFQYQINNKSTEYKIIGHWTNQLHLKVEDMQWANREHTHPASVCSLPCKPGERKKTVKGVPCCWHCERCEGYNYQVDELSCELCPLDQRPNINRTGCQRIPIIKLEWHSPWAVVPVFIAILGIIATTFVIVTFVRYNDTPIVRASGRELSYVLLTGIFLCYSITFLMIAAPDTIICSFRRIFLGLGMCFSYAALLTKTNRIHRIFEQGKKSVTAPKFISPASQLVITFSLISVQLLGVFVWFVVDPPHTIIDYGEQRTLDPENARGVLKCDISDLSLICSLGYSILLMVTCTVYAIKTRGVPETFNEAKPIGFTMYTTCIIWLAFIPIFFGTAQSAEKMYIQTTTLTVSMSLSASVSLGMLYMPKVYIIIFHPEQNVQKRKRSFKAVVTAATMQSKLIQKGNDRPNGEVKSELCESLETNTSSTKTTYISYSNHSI
row,Structure (SMILES),z-score
1,COc1ccc(C)cc1NS(=O)(=O)c1ccc(Br)s1,0.369
2,CCCCCCN1C2=NCCN2c2ccccc21,7.63 (active)
3,S=C(NCc1cccs1)Nc1cccc(Cl)c1,4.52 (active)
4,Cc1ccc(S(=O)(=O)CCc2nc3ccccc3s2)cc1C,-0.169
5,COc1cc(/C=N/NC(=O)COc2ccc(Cl)cc2)ccc1OS(=O)(=O)c1ccc(C)cc1,-0.0849
6,Cc1ccc([N+](=O)[O-])cc1NC(=S)NC(=O)c1cccs1,2.46
7,Cc1cc(C)c2nc(NC(=O)C3CCCO3)sc2c1 (stereo not drawn),0.217
8,O=C(CNC(=O)C12CC3CC(CC(C3)C1)C2)N1CCN(S(=O)(=O)c2cccs2)CC1,-0.178
9,COc1cccc(N=Cc2c(O)n(-c3cccc(C)n3)c(=O)c3ccccc23)c1,-0.226
10,Cc1ccc(C)c(NC(=S)NNC(=O)c2ccco2)c1,-0.0706
11,O=C(c1ccccc1F)N1CCN=C1SCc1cccnc1,0.643
12,Cc1cccc(NC(=S)NC(=O)/C=C/c2ccco2)n1,0.626
13,CCc1ccc(C(C(=O)NCc2ccc(OC)cc2)N(CCOC)C(=O)Cc2cccs2)cc1 (stereo not drawn),-0.37
14,Clc1ccc(-c2cc(CSc3cccc(Cl)c3)on2)cc1,-0.234
15,O=C(NC1CS(=O)(=O)CC1NCc1ccccc1)c1ccccc1 (stereo not drawn),0.00939
16,C=CCn1c(N)c(C(=O)NCc2ccco2)sc1=S,0.688
17,Cc1cc(C(=O)NC(C)c2ccc3c(c2)OCO3)cs1 (stereo not drawn),0.0632
18,COc1cc(CNCc2ccccn2)ccc1OCc1ccc(Cl)cc1,0.427
19,CCC1CCCCN1C(=O)CSc1nnc(-c2ccc(Cl)cc2)o1 (stereo not drawn),-0.41
20,CC1CCCCC1NC(=S)NC(=O)c1ccccc1Br (stereo not drawn),0.799
21,CON(c1nc(Cl)nc(N(C)C)n1)S(=O)(=O)c1ccccc1Cl,2.79
22,COc1ccc(C(=O)Nc2ccc(Cl)c(Cl)c2)c(OC)n1,-0.192
23,c1ccc(CCNc2nc(-c3cccnc3)cs2)cc1,-0.023

row,Structure (SMILES),z-score
1,COc1ccc(C(=O)/C=C/c2cn(CC(O)CN3CCOCC3)c3ccccc23)cc1 (stereo not drawn),-0.177
2,CCc1nnc(NC(=O)CN2CCN(c3cccc(OC)c3)CC2)s1,0.136
3,Cc1ccc(OCC(=O)Nc2cc(S(=O)(=O)N3CCCCC3)ccc2C)c([N+](=O)[O-])n1,-0.377
4,Cc1ccc(C(=O)CCC(=O)Nc2cccnc2)cc1C,-0.25
5,CCOc1ccccc1N(CC(=O)Nc1ccccc1C(=O)O)S(C)(=O)=O,0.403
6,CC(O)c1n(C)c(Cl)c[n+]1C (stereo not drawn),-0.00128
7,O=C(Nc1ccccc1)c1ccc(CSc2ccccn2)cc1,-0.0973
8,OCCCc1nc2n(n1)C(c1ccccc1)C=C(c1ccccc1)N2 (stereo not drawn),-0.449
9,Cc1nn(-c2cccc(Cl)c2)c2c1C(c1cccnc1)C(C#N)=C(N)O2 (stereo not drawn),0.0248
10,COc1ccc(OC)c(N=c2oc3cc(O)ccc3cc2C(N)=O)c1,1.99
11,COc1ccc(-c2cc(-n3c(C(F)(F)F)nc4ccccc43)n(CCC#N)n2)cc1,-0.215
12,CCOc1ccccc1Nc1nnc(Cc2ccccc2Cl)c(=O)[nH]1,12.8 (active)
13,COc1cccc(C(C(=O)NC2CCCC2)N(Cc2ccco2)C(=O)c2ccco2)c1OC (stereo not drawn),-0.188
14,Cc1cc(=O)[nH]c(SCC(=O)C23CC4CC(CC(C4)C2)C3)c1C#N,-0.0485
15,CCOC(=O)Nc1sc2c(c1C(=O)OCC)CCC2,0.418
16,CCOc1ccc(-c2nc(-c3cccnc3)no2)cc1OCC,0.841
17,CC1CCCCN1CC(=O)NC(=O)NCc1ccccc1 (stereo not drawn),-0.261
18,CCOc1ccc(C(C)=O)cc1N1C(=O)C2C3C=CC(O3)C2C1=O (stereo not drawn),-0.01
19,O=C(Cn1nnc(-c2ccccc2)n1)OCc1csc(-c2ccccc2)n1,-0.49
20,Cc1cccc2sc(NC(=O)CN3C(=O)c4ccccc4C3=O)nc12,-0.16
21,COc1ccc(C2/C(=C(/O)c3ccccc3)C(=O)C(=O)N2CO)cc1 (stereo not drawn),0.305
22,COc1ccc(-c2nn(-c3ccccc3)cc2C(=O)O)cc1OC,0.191
23,COc1ccc(C(C)N2CC34C=CC(O3)C(C(=O)O)C4C2=O)cc1 (stereo not drawn),0.302

row,Structure (SMILES),z-score
1,CCCCOC(=O)c1ccc(NC(=O)c2cc(Cl)ccc2OC)cc1,-0.0115
2,O=C(NC(=S)Nn1cnc2c(cnn2-c2ccccc2)c1=O)c1ccc(Oc2ccccc2)cc1,2.08
3,COc1ccc(C(=O)NC(=S)NC(C)C)cc1Br,1.79
4,Cc1ccc(C(=O)N/N=c2\sc3ccccc3n2C)cc1,0.37
5,COC(=O)c1cn(-c2ccccc2)c(C)c1C(=O)OC,-0.11
6,O=C1CN=C(Nc2cccc(C(F)(F)F)c2)N1C1CCCC1,-2.95
7,C=CCNC(=O)c1onc(CSc2ccccc2F)c1C(=O)O,-0.015
8,Cc1ncoc1C(=O)Nc1ccc(Oc2ccccc2)cc1,2.26
9,COc1ccc(-c2nc(C#N)c(NCCCN(C)C)o2)cc1OC,11.2 (active)
10,O=C(COc1ccccc1Cl)NC(=S)N1CCc2ccccc21,12.1 (active)
11,COc1cccc(C2CC(c3ccc(F)cc3)Nc3nc(N)nn32)c1 (stereo not drawn),0.0383
12,CCCN(CCC)C(=S)NC(=O)c1ccc(-c2ccccc2)cc1,-0.959
13,CNC(=S)NN(c1ccccc1)c1ccccc1,-0.0349
14,CC1Oc2ccccc2C=C1/C=N/NC(=O)c1ccccc1O (stereo not drawn),0.0521
15,COc1ccccc1/C=C/C(=O)NCC(=O)N/N=C/c1cccnc1,0.376
16,CC(=O)c1c(C)[nH]c(C(=O)COC(=O)CNS(=O)(=O)c2ccccc2)c1C,-0.187
17,COC(=O)c1ccc2nc(Nc3nc4c(F)cc(F)cc4s3)sc2c1,1.56
18,CCCCOc1ccc(-c2nc(/C=N/c3nccs3)c(O)o2)cc1,2.84
19,Oc1ccc2ccccc2c1/C=N/c1nccs1,0.277
20,CCN1CCCC1CNC(=O)c1c(O)c2c([nH]c1=O)CCCC2 (stereo not drawn),-0.0826
21,CC(C)NC(=O)C12CC3CC(C1)CC(n1cnc(Cl)n1)(C3)C2,-0.0733
22,CCOC(=O)N1CCN(c2c(F)cc3[nH]c(=S)[nH]c3c2Br)CC1,6.26 (active)
23,CC(Sc1ccccc1)C(=O)Nc1ccc(S(=O)(=O)N2CCOCC2)cc1 (stereo not drawn),0.0953

row,Structure (SMILES),z-score
1,CNC(=S)Nc1ccc(OC)c(OC)c1,0.0698
2,CCOC(=O)N1CCC(n2c(=S)[nH]c3ccccc3c2=O)CC1,0.582
3,Cc1ccc2c(c1)C(=O)CCN2,0.498
4,COc1cc(Cn2ccnc2)c(OC)cc1Cn1ccnc1,-0.198
5,CS(=O)(=O)N1CCC(C(=O)Nc2ccc3c(c2)OCCO3)CC1,0.0973
6,Cc1ccc2cc(CN(Cc3ccco3)C(=O)c3ccccc3)c(=O)[nH]c2c1C,-0.385
7,NC(=O)SCC(=O)Nc1cccc(Cl)c1,2.86
8,CN(C1CCCCC1)S(=O)(=O)c1ccc(S(=O)(=O)N2CCN(CCC#N)CC2)cc1,0.242
9,O=C(NC(=S)NNC(=O)c1cccs1)c1ccco1,1.08
10,CC(=O)Nc1ccc(Oc2nc(C)cc(C)n2)cc1,0.187
11,O=C(CSc1nnc(-c2ccc(Br)cc2)n1CCc1ccccc1)NC1CCS(=O)(=O)C1 (stereo not drawn),-0.076
12,O=C(Nc1nnc(C2=COCCO2)o1)c1ccc(Cl)cc1,0.709
13,N#Cc1ccc(-c2ccc(OCC(O)Cn3nnc4ccccc43)cc2)cc1 (stereo not drawn),-0.106
14,CCOC(=O)c1ccc(S(=O)(=O)NCC(c2ccc(N(C)C)cc2)c2c[nH]c3ccccc23)cc1 (stereo not drawn),0.201
15,COC(=O)c1cc(NC(=O)C23CCC(C)(C(=O)O2)C3(C)C)cc(C(=O)OC)c1 (stereo not drawn),0.577
16,CCOc1ccccc1N1CCN(C(=O)c2ccccc2)CC1,-1.51
17,Cc1cc2[nH]c(=O)c3ccccc3n2n1,4.8 (active)
18,CCOC(=O)Cc1csc(NC(=O)CSc2nnc(C(C)C)n2CC)n1,0.0208
19,CCOC(=O)C(Cc1ccccc1)NC(C)=O (stereo not drawn),-0.16
20,CN1CCN(C(=O)CN(c2cccc(Cl)c2)S(=O)(=O)c2ccccc2)CC1,-0.681
21,O=C(N/N=C/c1cccs1)C1COc2ccccc2O1 (stereo not drawn),0.238
22,Cc1ccc(NC(=O)CSCCc2ccccn2)nc1,0.022
23,CCn1c(COc2ccccc2)nnc1SCc1ccc(C#N)cc1,-0.725

row,Structure (SMILES),z-score
1,CC1CN(C(=O)CSc2nc(-c3ccc(F)cc3)cs2)CC(C)O1 (stereo not drawn),-0.898
2,CC1CN(C2CC(C)(C)NC(C)(C)C2)CCC1=O (stereo not drawn),3.98 (active)
3,Cc1ccc(NC(=S)N/N=C/c2c(C)nn(-c3ccccc3)c2N2CCCC2)cc1,0.376
4,O=C(Nc1ccc(NC(=S)NC(=O)c2cccs2)cc1)c1ccccc1,-0.193
5,CC(NS(=O)(=O)c1ccccc1)C(=O)Nc1ccc(S(N)(=O)=O)cc1 (stereo not drawn),0.246
6,COC(=O)Nc1ccc(OC)c(OC)c1,0.503
7,CC(=O)Nc1ccc(Oc2ncccn2)cc1,7.84 (active)
8,N#C/C(=C\c1ccc(N2CCOCC2)c([N+](=O)[O-])c1)c1nc2ccccc2[nH]1,2.63
9,Cn1ncc2cc(NC(=S)NC(=O)c3ccccc3)ccc21,2.21
10,O=C(Nc1nnc(-c2ccc(Cl)cc2)o1)c1ccc(N2C(=O)CCC2=O)cc1,4.39 (active)
11,Cc1c(C#N)c2ncn(CC#N)c(=O)c2n1-c1ccccc1,3.28 (active)
12,COc1ccc2cc3cc(C(=O)NC(C)C)oc3nc2c1,0.629
13,COCc1cc(C)nc2sc(C(=O)N3CCCCC3)c(N)c12,0.33
14,CC(C)=C1C2CCC1C1C(=O)N(NC(=O)COc3ccc(Cl)c(C)c3)C(=O)C21 (stereo not drawn),-0.481
15,O=C(CC1NCCNC1=O)OCc1ccccc1 (stereo not drawn),0.419
16,CCc1ccc(-c2ccc(C(=O)C(F)(F)F)[nH]2)cc1,-0.0177
17,CSc1ccccc1C(=O)Nc1cccc(C(C)=O)c1,3.03 (active)
18,O=C1C2CCCN2C(c2cccc(Br)c2)N1c1ccc(F)cc1 (stereo not drawn),-0.401
19,CC1CCCN(CC(O)COc2ccc(Cl)cc2)C1 (stereo not drawn),0.149
20,O=C(Nc1nc2ccc(S(=O)(=O)N3CCCCC3)cc2s1)C1CCCO1 (stereo not drawn),-0.0835
21,CN(Cc1ccccc1)C(=O)CN(C1CCCCC1)S(C)(=O)=O,0.423
